Results from PubChem BioAssay (NCATS).
Results filed as inconclusive are left out. Unmarked numbers belong to inactive results. Activity calls are given as the source filed them. Calls follow the shape of the dose curve; as a rule, active = well fitted inhibition curve with a large enough effect; inconclusive = small, poorly fitted or top-dose-only effect; inactive = flat fitted curve, though single readings scatter.
Potency is read from the fitted curve at half-maximal effect.

What follows are compounds tested on C2A (assay: qHTS profiling for inhibitors of Plasmodium falciparum proliferation (AID 504749; also: nearly all actives have a fitted effect of over 60% in size;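 as to activity, negative = inhibition: 0% = DMSO vehicle and full inhibition = artemisinin control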)). Conditions: P. falciparum in erythrocytes, SYBR Green DNA, 72 h; series mostly up to 28.7 µM; activity, negative = inhibition: at the top concentration.
Outline: (§1)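 Each compound contacts P. falciparum-infected red blood cells for 72 h at 37 C; lysis buffer (Tris, EDTA, saponin, Triton X, SYBR Green I) is added and fluorescence measured next morning; values normalized to controls.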
For NC(=O)C1CC2(NC(=O)NC2=O)c2cc(F)ccc2O1 (stereo not drawn), the “activity, negative = inhibition” value was 4.75%.
For CN1[C@@H]2CC[C@@H]1CC(OC(=O)[C@H](CO)c1ccccc1)C2 (stereo partly drawn), the “activity, negative = inhibition” value was -0.678%.
For CC[C@@]1(O)C[C@H](O[C@H]2C[C@@H](N(C)C)[C@@H](O[C@H]3C[C@@H](O)[C@@H](O[C@H]4CCC(=O)[C@@H](C)O4)[C@@H](C)O3)[C@@H](C)O2)c2c(cc3c(c2O)C(=O)c2c(O)cccc2C3=O)[C@H]1C(=O)OC, the Potency was 178 nM (active).
In the case of CCCCCCCCCCCC(=O)OCC(O)C1OCC(O)C1O (stereo not drawn), the “activity, negative = inhibition” value is reported as -0.889%.
With C/C1=C2/[N-]C(C(CC(N)=O)[C@@]2(C)CCC(=O)NCC(C)OP(=O)([O-])O[C@H]2[C@@H](O)[C@@H](n3cnc4cc(C)c(C)cc43)O[C@@H]2CO)[C@]2(C)N=C(/C(C)=C3N=C(/C=C4N=C1C(CCC(N)=O)C\4(C)C)[C@@H](CCC(N)=O)[C@]\3(C)CC(N)=O)[C@@H](CCC(N)=O)[C@]2(C)CC(N)=O.CC(=O)O.[Co] (stereo partly drawn) the “activity, negative = inhibition” value was -14.3%.
For CC1(C)OC[C@@H]2O[C@@]3(C(=O)O)OC(C)(C)O[C@@H]3[C@@H]2O1, the “activity, negative = inhibition” value was 1.88%.
For Cc1ccccc1N1C(=O)c2cc(N)ccc2N/C1=C\F, the “activity, negative = inhibition” value was -19.1%.
For CCC(C(=O)O)C1OC(C(C)C(O)C(C)C(=O)C(CC)C2OC3(C=CC(O)C4(CCC(C)(C5CCC(O)(CC)C(C)O5)O4)O3)C(C)CC2C)C(C)CC1C (stereo not drawn), the Potency was 126 nM (active).
With O=C1C(I)=CC(=C(c2cc(I)c(O)c(I)c2)c2ccccc2C(=O)O)C=C1I the “activity, negative = inhibition” value was -24.9%.
For NC(=O)NC(CCC(=O)O)C(=O)O (stereo not drawn), the “activity, negative = inhibition” value was 2.47%.
With COC1CC2CCC(C)[C@](O)(O2)C(=O)C(=O)N2CCCCC2C(=O)OC(C(C)CC2CCC(O)C(OC)C2)CC(=O)C(C)/C=C(/C)C(O)C(OC)C(=O)C(C)CC(C)C=CC=C/C=C\1C (stereo partly drawn) the Potency was 4470 nM (active).
CC(=O)OCC(=O)[C@@]1(O)CCC2C3C[C@H](C)C4=CC(=O)C=CC4(C)C3C(O)CC21C (stereo partly drawn) was tested, and the “activity, negative = inhibition” value was -2.98%.
With CN[C@H](C)CCC=C(C)C the Potency was 631 nM (active).
With CC1(C)C2CC[C@]1(C)[C@@H](O)C2 the “activity, negative = inhibition” value was 1.87%.
OCC1O[C@H](Oc2ccc(O)cc2)C(O)C(O)C1O (stereo partly drawn) was tested, and the “activity, negative = inhibition” value was 1.53%.
Nc1nc(F)nc2c1ncn2[C@@H]1O[C@H](CO)[C@@H](O)[C@H]1O was tested, and the “activity, negative = inhibition” value was -4.68%.
With CC1OC(OC2CCC3(C)C(CCC4C3CC(O)C3(C)C(C5=CC(=O)OC5)CCC43O)C2)CC(O)C1OC1CC(O)C(OC2CC(O)C(OC3OC(CO)C(O)C(O)C3O)C(C)O2)C(C)O1 (stereo not drawn) the “activity, negative = inhibition” value was 2.16%.
CC1OC(OCC2OC(Oc3c(-c4ccc(OCCO)c(OCCO)c4)oc4cc(OCCO)cc(O)c4c3=O)C(O)C(O)C2O)[C@@H](O)C(O)C1O (stereo partly drawn) was tested, and the “activity, negative = inhibition” value was -24.9%.

These compounds were tested on CP185 in the same assay as above. Conditions: P. falciparum in erythrocytes, SYBR Green DNA, 72 h; series mostly up to 28.7 µM; activity, negative = inhibition: at the top concentration.
Outline: as §1
For CCCCCCCCCCCCCCCC(=O)OC[C@H](O)[C@H]1OC[C@@H](O)[C@@H]1O, the “activity, negative = inhibition” value was 10.7%.
In the case of CCCCC(=O)OCC(=O)[C@]1(O)Cc2c(O)c3c(c(O)c2[C@H](OC2CC(NC(=O)C(F)(F)F)C(O)C(C)O2)C1)C(=O)c1c(OC)cccc1C3=O (stereo partly drawn), the Potency is reported as 2240 nM (active).
C[C@H]1OC(OC2C(O)[C@@H](O)C(OC3C(O)[C@@H](O)C(O)O[C@@H]3CO)O[C@@H]2CO)[C@H](O)C(O)C1N[C@H]1C=C(CO)[C@@H](O)[C@H](O)C1O (stereo partly drawn) was tested, and the “activity, negative = inhibition” value was 7.42%.
In the case of CCN(CC)CC(=O)Nc1c(C)cc(C)cc1C, the “activity, negative = inhibition” value is reported as -3.82%.
With CC(=O)N[C@H]1[C@H](O[C@@H]2c3ccc(c(Cl)c3)Oc3cc4cc(c3O[C@@H]3O[C@H](CO)[C@@H](O)[C@H](O)C3C)Oc3ccc(cc3Cl)C[C@H]3NC(=O)[C@@H](N)c5ccc(O)c(c5)Oc5cc(O)cc(c5)[C@H](NC3=O)C(=O)N[C@H]4C(=O)N[C@H]3C(=O)N[C@@H]2C(=O)N[C@@H](C(=O)O)c2cc(O)cc(O[C@H]4O[C@H](CO)[C@@H](O)C(O)[C@@H]4O)c2-c2cc3ccc2O)O[C@H](CO)[C@@H](O)[C@@H]1O (stereo partly drawn) the “activity, negative = inhibition” value was 14.5% [at 12.8 µM].
With NC(=O)c1ncn(C2OC(CO)C(O)C2O)c1N (stereo not drawn) the “activity, negative = inhibition” value was 3.28%.
In the case of C[C@H]1[C@@H](OC(=O)CCC(=O)O)OC2OC3(C)CC[C@H]4[C@H](C)CC[C@@H]1[C@@]24OO3 (stereo partly drawn), the Potency is reported as 5 nM (active).
CC1(Cn2ccnn2)[C@H](C(=O)O)N2C(=O)C[C@H]2S1(=O)=O (stereo partly drawn) was tested, and the “activity, negative = inhibition” value was 4.63%.
CN(C)CC/C=C1\c2ccccc2COc2ccc(CC(=O)O)cc21 was tested, and the “activity, negative = inhibition” value was 1.78%.
For CCCC(=O)O[C@]1(C(=O)COC(C)=O)CC[C@H]2C3C[C@H](F)C4=CC(=O)C=CC4(C)[C@@]3(F)[C@@H](O)CC21C (stereo partly drawn), the “activity, negative = inhibition” value was 4.83%.
For OCCN1CC(O)C(O)C(O)C1CO (stereo not drawn), the “activity, negative = inhibition” value was -2.64%.
In the case of COc1cc2c(cc1O)CCN[C@@]21CS[C@H]2c3c(OC(C)=O)c(C)c4c(c3C(COC1=O)N1C2C2c3c(cc(C)c(OC)c3O)CC([C@@H]1O)N2C)OCO4 (stereo partly drawn), the Potency is reported as 1.1 nM (active).
For CC(CCC(=O)O)C1CCC2C3C(=O)C[C@@H]4CC(=O)CC[C@@]4(C)C3CC(=O)[C@]12C (stereo partly drawn), the “activity, negative = inhibition” value was -0.776%.
With C[n+]1c2cc(N)ccc2cc2ccc(N)cc21 the Potency was 631 nM (active).
For O=C(OC[C@@H]1O[C@@](O)(COC(=O)c2cccnc2)[C@H](OC(=O)c2cccnc2)[C@H]1OC(=O)c1cccnc1)c1cccnc1, the “activity, negative = inhibition” value was 0.912%.
O=[N+]([O-])O[C@H]1CO[C@H]2[C@@H]1OC[C@H]2O was tested, and the “activity, negative = inhibition” value was 10.9%.
For COc1cccc(OC)c1C(=O)NC1C(=O)N2C1SC(C)(C)C2C(=O)O (stereo not drawn), the “activity, negative = inhibition” value was 2.56%.
In the case of NC[C@@H]1O[C@H](OC2[C@@H](CO)O[C@@H](OC3[C@H](O)[C@H](N)C[C@H](N)[C@H]3OC3O[C@H](CO)[C@@H](O)[C@H](O)[C@@H]3N)[C@H]2O)C(N)[C@H](O)[C@@H]1O (stereo partly drawn), the “activity, negative = inhibition” value is reported as 4.36%.
In the case of Cc1ccc(S(=O)(=O)NC(=O)NC(C)Cc2ccccc2)cc1 (stereo not drawn), the “activity, negative = inhibition” value is reported as 9.65%.
OCCOC[C@H]1O[C@H](OCCO)[C@H](OCCO)[C@@H](OCCO)[C@@H]1OCCO (tested in a mixture with another compound) was tested, and the “activity, negative = inhibition” value was 5.79%.
C[S+](C)CC[C@H](N)C(=O)O was tested, and the “activity, negative = inhibition” value was 13.5%.
In the case of CC[C@@H]1/C=C(\C)C[C@H](C)C[C@H](OC)[C@H]2O[C@@](O)(C(=O)C(=O)N3CCCC[C@H]3C(=O)O[C@H](/C(C)=C/[C@@H]3CC[C@H](Cl)[C@H](OC)C3)[C@H](C)[C@@H](O)CC1=O)[C@H](C)C[C@@H]2OC, the “activity, negative = inhibition” value is reported as 5.97%.
In the case of NC(=O)C1CC2(NC(=O)NC2=O)c2cc(F)ccc2O1 (stereo not drawn), the “activity, negative = inhibition” value is reported as 3.21%.
For CN1[C@@H]2CC[C@@H]1CC(OC(=O)[C@H](CO)c1ccccc1)C2 (stereo partly drawn), the “activity, negative = inhibition” value was -0.0796%.
In the case of CC[C@@]1(O)C[C@H](O[C@H]2C[C@@H](N(C)C)[C@@H](O[C@H]3C[C@@H](O)[C@@H](O[C@H]4CCC(=O)[C@@H](C)O4)[C@@H](C)O3)[C@@H](C)O2)c2c(cc3c(c2O)C(=O)c2c(O)cccc2C3=O)[C@H]1C(=O)OC, the Potency is reported as 251 nM (active).
In the case of CCCCCCCCCCCC(=O)OCC(O)C1OCC(O)C1O (stereo not drawn), the “activity, negative = inhibition” value is reported as 12.7%.
For C/C1=C2/[N-]C(C(CC(N)=O)[C@@]2(C)CCC(=O)NCC(C)OP(=O)([O-])O[C@H]2[C@@H](O)[C@@H](n3cnc4cc(C)c(C)cc43)O[C@@H]2CO)[C@]2(C)N=C(/C(C)=C3N=C(/C=C4N=C1C(CCC(N)=O)C\4(C)C)[C@@H](CCC(N)=O)[C@]\3(C)CC(N)=O)[C@@H](CCC(N)=O)[C@]2(C)CC(N)=O.CC(=O)O.[Co] (stereo partly drawn), the “activity, negative = inhibition” value was 8.14%.
With CC1(C)OC[C@@H]2O[C@@]3(C(=O)O)OC(C)(C)O[C@@H]3[C@@H]2O1 the “activity, negative = inhibition” value was 1.82%.
Cc1ccccc1N1C(=O)c2cc(N)ccc2N/C1=C\F was tested, and the “activity, negative = inhibition” value was 0.223%.
With CCC(C(=O)O)C1OC(C(C)C(O)C(C)C(=O)C(CC)C2OC3(C=CC(O)C4(CCC(C)(C5CCC(O)(CC)C(C)O5)O4)O3)C(C)CC2C)C(C)CC1C (stereo not drawn) the Potency was 224 nM (active).
With O=C1C(I)=CC(=C(c2cc(I)c(O)c(I)c2)c2ccccc2C(=O)O)C=C1I the “activity, negative = inhibition” value was -4.62%.
In the case of NC(=O)NC(CCC(=O)O)C(=O)O (stereo not drawn), the “activity, negative = inhibition” value is reported as 13.6%.
With COC1CC2CCC(C)[C@](O)(O2)C(=O)C(=O)N2CCCCC2C(=O)OC(C(C)CC2CCC(O)C(OC)C2)CC(=O)C(C)/C=C(/C)C(O)C(OC)C(=O)C(C)CC(C)C=CC=C/C=C\1C (stereo partly drawn) the Potency was 4470 nM (active).
For CC(=O)OCC(=O)[C@@]1(O)CCC2C3C[C@H](C)C4=CC(=O)C=CC4(C)C3C(O)CC21C (stereo partly drawn), the “activity, negative = inhibition” value was 1.83%.
For CN[C@H](C)CCC=C(C)C, the Potency was 708 nM (active).
CC1(C)C2CC[C@]1(C)[C@@H](O)C2 was tested, and the “activity, negative = inhibition” value was 8.59%.
With OCC1O[C@H](Oc2ccc(O)cc2)C(O)C(O)C1O (stereo partly drawn) the “activity, negative = inhibition” value was -2.3%.
With Nc1nc(F)nc2c1ncn2[C@@H]1O[C@H](CO)[C@@H](O)[C@H]1O the “activity, negative = inhibition” value was 1.29%.
For CC1OC(OC2CCC3(C)C(CCC4C3CC(O)C3(C)C(C5=CC(=O)OC5)CCC43O)C2)CC(O)C1OC1CC(O)C(OC2CC(O)C(OC3OC(CO)C(O)C(O)C3O)C(C)O2)C(C)O1 (stereo not drawn), the “activity, negative = inhibition” value was -6.66%.
CC1OC(OCC2OC(Oc3c(-c4ccc(OCCO)c(OCCO)c4)oc4cc(OCCO)cc(O)c4c3=O)C(O)C(O)C2O)[C@@H](O)C(O)C1O (stereo partly drawn) was tested, and the “activity, negative = inhibition” value was -11.8%.
